Data reported in the supplement of paper PMC10849652.
Targets with a hit are over-represented here; the source holds about 7,900 in all. About 0.6% of all pairs of compound and target were hits.

Assays:
Assay in all cases: log2 fold change, soluble protein after heating vs DMSO (PISA); higher = thermal stabilisation; K562 cells, 10 uM, 30 min; active = over 0.2 and 3.5 SD of the protein, either way, in both replicates (recomputed)
[1] = compound: CS(=O)(=O)c1ccc(-c2cnc(N)c(C(=O)Nc3ccccc3)n2)cc1
Outline: (§1)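 Soluble protein was defined as the supernatant after 21,000xg for 90 min. It came from K562 cells at 2×10^6 cells/mL given 10 μM compound for 30 min, heated in aliquots for 3 min across 48°C-58°C, pooled, and extracted in PBS with 0.5% NP-40 at 4°C, and was quantified by TMTpro 16plex LC-MS/MS with equalised channel sums. Thermal stability against control samples, from duplicates, is reported as log2 fold change.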

crizotinib = compound: C[C@@H](Oc1cc(-c2cnn(C3CCNCC3)c2)cnc1N)c1c(Cl)ccc(F)c1Cl [crizotinib]
Outline: as §1

[2] = compound: C[C@@H]1COCCN1C2=NC(=NC(=C2)C3(CC3)S(=O)(=O)C)C4=C5C=CNC5=CC=C4
Outline: as §1

[3] = compound: C[C@H](C1=CC=C(C=C1)C(=O)NC2=C3C=CNC3=NC=C2)N
Outline: as §1

duvelisib = compound: C[C@H](Nc1ncnc2nc[nH]c12)c1cc2cccc(Cl)c2c(=O)n1-c1ccccc1 [duvelisib]
Outline: as §1

gandotinib = compound: Cc1cc(Nc2cc(CN3CCOCC3)c3nc(C)c(Cc4ccc(Cl)cc4F)n3n2)n[nH]1 [gandotinib]
Outline: as §1

tozasertib = compound: Cc1cc(Nc2cc(N3CCN(C)CC3)nc(Sc3ccc(NC(=O)C4CC4)cc3)n2)n[nH]1 [tozasertib]
Outline: as §1

[4] = compound: Cc1cc(SCc2sc(-c3ccc(C(F)(F)F)cc3)nc2C)ccc1OCC(=O)O
Outline: as §1

doramapimod = compound: Cc1ccc(-n2nc(C(C)(C)C)cc2NC(=O)Nc2ccc(OCCN3CCOCC3)c3ccccc23)cc1 [doramapimod]
Outline: as §1

ispinesib = compound: Cc1ccc(C(=O)N(CCCN)[C@@H](c2nc3cc(Cl)ccc3c(=O)n2Cc2ccccc2)C(C)C)cc1 [ispinesib]
Outline: as §1

bafetinib = compound: Cc1ccc(NC(=O)c2ccc(CN3CC[C@H](N(C)C)C3)c(C(F)(F)F)c2)cc1Nc1nccc(-c2cncnc2)n1 [bafetinib]
Outline: as §1

[5] = compound: Cc1cccc(CC(=O)N2CCc3c2ccc(-c2cn(C)c4ncnc(N)c24)c3F)n1
Outline: as §1

nilotinib = compound: Cc1cn(-c2cc(NC(=O)c3ccc(C)c(Nc4nccc(-c5cccnc5)n4)c3)cc(C(F)(F)F)c2)cn1 [nilotinib]
Outline: as §1

[6] = compound: Cc1nc(Nc2n[nH]c3c2CN(C(=O)N[C@H](CN(C)C)c2ccccc2)C3(C)C)c2sccc2n1
Outline: as §1

dasatinib = compound: Cc1nc(Nc2ncc(C(=O)Nc3c(C)cccc3Cl)s2)cc(N2CCN(CCO)CC2)n1 [dasatinib]
Outline: as §1

[7] = compound: Cc1ncc(-c2ccnc(Nc3ccc(S(C)(=O)=O)cc3)n2)n1C(C)C
Outline: as §1

[8] = compound: Cn1cc(-c2ccc3c(c2)CCN3C(=O)Cc2cccc(C(F)(F)F)c2)c2c(N)ncnc21
Outline: as §1

[9] = compound: Cn1cc(-c2ccc3nnc(C(F)(F)c4ccc5ncccc5c4)n3n2)cn1
Outline: as §1

tipifarnib = compound: Cn1cncc1[C@@](N)(c1ccc(Cl)cc1)c1ccc2c(c1)c(-c1cccc(Cl)c1)cc(=O)n2C [tipifarnib]
Outline: as §1

mubritinib = compound: FC(F)(F)c1ccc(/C=C/c2nc(COc3ccc(CCCCn4ccnn4)cc3)co2)cc1 [mubritinib]
Outline: as §1

Measured: log2 fold change

ACAD9 (UniProt Q9H845)
inactive: [1] 0.01 | crizotinib 0.035 | [2] 0.021 | [3] -0.061 | duvelisib 0.048 | gandotinib -0.03 | tozasertib -0.016 | [4] -0.052 | doramapimod -0.002 | ispinesib 0.059 | bafetinib -0.061 | [5] -0.022 | nilotinib 0 | [6] 0.021 | dasatinib 0.125 | [7] -0.023 | [8] 0.047 | [9] 0.014 | tipifarnib 0.055 | mubritinib 0.067

AGPAT1 (UniProt Q99943)
inactive: [1] 0.017 | crizotinib 0.187 | [2] 0.043 | [3] -0.018 | duvelisib 0.041 | gandotinib -0.106 | tozasertib 0.012 | [4] 0.014 | doramapimod 0.019 | ispinesib 0.096 | bafetinib -0.036 | [5] 0.012 | nilotinib -0.035 | [6] 0.016 | dasatinib -0.033 | [7] -0.063 | [8] 0.033 | [9] -0.006 | tipifarnib 0.027 | mubritinib 0.014

ARL6IP4 (UniProt Q66PJ3)
UniProt Q66PJ3, sequence (Q66PJ3 whole entry, looked up): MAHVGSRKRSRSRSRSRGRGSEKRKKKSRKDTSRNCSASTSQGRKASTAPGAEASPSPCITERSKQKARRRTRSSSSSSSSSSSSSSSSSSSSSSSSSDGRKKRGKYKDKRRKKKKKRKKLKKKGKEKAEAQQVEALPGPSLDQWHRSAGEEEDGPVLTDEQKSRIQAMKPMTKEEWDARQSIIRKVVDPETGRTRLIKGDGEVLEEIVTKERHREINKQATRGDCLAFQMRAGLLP
inactive: [1] 0.014 | crizotinib 0.026 | [2] 0.036 | [3] -0.093 | duvelisib 0.039 | gandotinib 0.114 | tozasertib -0.005 | [4] -0.038 | doramapimod 0.013 | ispinesib -0.051 | bafetinib -0.042 | [5] 0.002 | nilotinib -0.012 | dasatinib 0.016 | [7] 0.013 | [8] 0.112 | [9] -0.038 | tipifarnib 0.019 | mubritinib 0.023
active: [6] -0.459

ADD3 (UniProt Q9UEY8)
inactive: [1] 0 | crizotinib 0.023 | [2] 0.018 | [3] -0.079 | duvelisib 0.023 | gandotinib -0.029 | tozasertib -0.053 | [4] -0.059 | doramapimod 0.016 | ispinesib 0.061 | bafetinib 0.008 | [5] -0.008 | nilotinib 0.031 | [6] -0.004 | dasatinib 0.072 | [7] -0.096 | [8] 0.028 | [9] -0.016 | tipifarnib 0.009 | mubritinib 0.038

ALKBH5 (UniProt Q6P6C2)
UniProt Q6P6C2, sequence (Q6P6C2 whole entry, looked up): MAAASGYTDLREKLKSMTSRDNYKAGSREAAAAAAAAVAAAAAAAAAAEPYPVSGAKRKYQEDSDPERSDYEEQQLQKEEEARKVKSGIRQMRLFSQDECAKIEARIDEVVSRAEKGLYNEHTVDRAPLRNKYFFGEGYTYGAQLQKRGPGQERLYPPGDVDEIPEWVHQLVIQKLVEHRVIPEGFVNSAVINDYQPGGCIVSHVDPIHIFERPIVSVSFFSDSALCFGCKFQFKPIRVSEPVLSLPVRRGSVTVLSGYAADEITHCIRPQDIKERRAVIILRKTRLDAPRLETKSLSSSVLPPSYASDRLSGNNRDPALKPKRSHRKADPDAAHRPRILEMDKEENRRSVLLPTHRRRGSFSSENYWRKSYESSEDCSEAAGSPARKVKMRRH
inactive: [1] 0.048 | crizotinib 0.032 | [2] -0.11 | [3] 0.013 | duvelisib 0.012 | gandotinib 0.267 | tozasertib -0.167 | [4] -0.055 | doramapimod -0.01 | ispinesib 0.007 | bafetinib 0.038 | [5] -0.15 | nilotinib 0.018 | [6] -0.025 | dasatinib 0.014 | [7] 0.011 | [8] -0.042 | [9] 0.011 | tipifarnib 0.077 | mubritinib -0.019

BOP1 (UniProt Q14137)
inactive: [1] -0.008 | crizotinib 0.11 | [2] -0.153 | [3] 0.064 | duvelisib -0.113 | gandotinib 0.025 | tozasertib 0.007 | [4] 0.134 | doramapimod -0.008 | ispinesib -0.114 | bafetinib 0.031 | [5] -0.083 | nilotinib -0.028 | [6] -0.159 | dasatinib 0.02 | [7] -0.122 | [8] -0.038 | [9] -0.087 | tipifarnib 0.114 | mubritinib -0.114

ACSL1 (UniProt P33121)
UniProt P33121, sequence (P33121 whole entry, looked up): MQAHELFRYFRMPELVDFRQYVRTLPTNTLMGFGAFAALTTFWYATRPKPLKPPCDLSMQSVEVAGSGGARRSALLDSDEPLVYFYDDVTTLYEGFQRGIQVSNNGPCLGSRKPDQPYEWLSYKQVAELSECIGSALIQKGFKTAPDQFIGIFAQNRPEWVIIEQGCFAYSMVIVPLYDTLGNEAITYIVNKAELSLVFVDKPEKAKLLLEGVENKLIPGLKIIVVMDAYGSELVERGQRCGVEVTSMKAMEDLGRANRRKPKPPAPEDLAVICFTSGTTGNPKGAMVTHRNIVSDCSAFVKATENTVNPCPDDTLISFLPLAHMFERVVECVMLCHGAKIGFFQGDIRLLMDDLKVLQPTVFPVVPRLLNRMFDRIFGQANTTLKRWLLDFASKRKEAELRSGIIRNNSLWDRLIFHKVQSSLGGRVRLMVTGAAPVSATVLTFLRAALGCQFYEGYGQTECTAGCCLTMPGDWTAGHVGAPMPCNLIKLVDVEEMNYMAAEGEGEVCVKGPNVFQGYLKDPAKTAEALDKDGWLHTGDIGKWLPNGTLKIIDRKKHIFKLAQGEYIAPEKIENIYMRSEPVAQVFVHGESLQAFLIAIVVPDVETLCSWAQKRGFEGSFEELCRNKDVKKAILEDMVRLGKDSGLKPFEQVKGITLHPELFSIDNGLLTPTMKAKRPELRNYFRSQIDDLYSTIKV
inactive: [1] 0.012 | crizotinib -0.091 | [2] 0.017 | [3] -0.024 | duvelisib 0.056 | gandotinib 0.008 | tozasertib -0.028 | [4] 0 | doramapimod -0.003 | bafetinib -0.178 | [5] -0.004 | nilotinib -0.003 | [6] -0.07 | dasatinib -0.076 | [7] -0.013 | [8] 0.027 | [9] 0.024 | tipifarnib -0.015 | mubritinib -0.009
active: ispinesib -0.246

APPL1 (UniProt Q9UKG1)
inactive: [1] -0.019 | crizotinib -0.015 | [2] -0.078 | [3] 0.034 | duvelisib 0.077 | gandotinib 0.123 | tozasertib -0.028 | [4] -0.003 | doramapimod 0.032 | ispinesib -0.098 | bafetinib -0.013 | [5] -0.092 | nilotinib -0.046 | [6] 0.161 | dasatinib -0.003 | [7] 0.002 | [8] 0.03 | [9] -0.001 | tipifarnib -0.051 | mubritinib -0.029

BECN1 (UniProt Q14457)
active: duvelisib 0.283
inactive: [1] 0.141 | crizotinib -0.126 | [2] 0.043 | [3] 0.093 | gandotinib 0.138 | tozasertib 0.034 | [4] -0.066 | doramapimod -0.004 | ispinesib -0.019 | bafetinib 0.063 | [5] -0.032 | nilotinib 0.032 | [6] -0.025 | dasatinib -0.072 | [7] 0.076 | [8] -0.015 | [9] -0.038 | tipifarnib -0.003 | mubritinib 0.023

ATP13A3 (UniProt Q9H7F0)
inactive: [1] 0.076 | crizotinib -0.251 | [2] -0.037 | [3] 0.056 | duvelisib 0.09 | gandotinib 0 | tozasertib -0.118 | [4] -0.043 | doramapimod 0.045 | ispinesib -0.251 | bafetinib -0.067 | [5] 0.116 | nilotinib -0.015 | [6] -0.06 | dasatinib 0.008 | [7] 0.024 | [8] -0.099 | [9] 0.002 | tipifarnib 0.098 | mubritinib -0.049

ATP11A (UniProt P98196)
UniProt P98196, sequence (P98196 whole entry, looked up): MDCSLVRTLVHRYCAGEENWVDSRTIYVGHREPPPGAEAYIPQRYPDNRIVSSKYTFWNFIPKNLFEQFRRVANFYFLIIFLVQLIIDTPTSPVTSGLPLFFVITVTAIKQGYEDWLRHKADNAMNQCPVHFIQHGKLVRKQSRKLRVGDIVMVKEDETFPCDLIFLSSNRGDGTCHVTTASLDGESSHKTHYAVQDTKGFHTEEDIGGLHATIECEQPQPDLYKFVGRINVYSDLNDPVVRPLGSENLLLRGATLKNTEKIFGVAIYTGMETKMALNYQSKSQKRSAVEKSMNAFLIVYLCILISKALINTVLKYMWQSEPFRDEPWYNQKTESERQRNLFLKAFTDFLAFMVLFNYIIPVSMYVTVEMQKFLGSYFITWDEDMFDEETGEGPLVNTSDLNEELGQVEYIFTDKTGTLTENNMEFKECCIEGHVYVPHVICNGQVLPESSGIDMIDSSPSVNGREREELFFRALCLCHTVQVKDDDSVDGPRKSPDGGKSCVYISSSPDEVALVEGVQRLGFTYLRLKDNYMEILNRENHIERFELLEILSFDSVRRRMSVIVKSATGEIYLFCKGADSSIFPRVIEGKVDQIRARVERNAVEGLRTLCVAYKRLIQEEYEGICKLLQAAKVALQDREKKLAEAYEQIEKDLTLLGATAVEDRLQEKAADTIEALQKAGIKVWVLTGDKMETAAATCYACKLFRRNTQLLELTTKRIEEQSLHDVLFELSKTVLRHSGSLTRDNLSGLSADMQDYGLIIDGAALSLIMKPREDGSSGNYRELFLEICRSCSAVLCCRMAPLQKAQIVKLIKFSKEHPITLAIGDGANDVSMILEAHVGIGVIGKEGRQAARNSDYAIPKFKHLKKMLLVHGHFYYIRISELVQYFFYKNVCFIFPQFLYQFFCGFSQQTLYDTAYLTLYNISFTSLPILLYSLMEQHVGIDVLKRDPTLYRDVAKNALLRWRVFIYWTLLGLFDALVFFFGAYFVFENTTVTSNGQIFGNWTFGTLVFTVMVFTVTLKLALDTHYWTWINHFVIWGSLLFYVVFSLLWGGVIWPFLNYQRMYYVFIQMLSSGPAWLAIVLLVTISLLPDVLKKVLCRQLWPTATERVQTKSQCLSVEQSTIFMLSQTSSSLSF
inactive: [1] 0.017 | crizotinib 0.042 | [2] 0.032 | [3] -0.103 | duvelisib -0.025 | gandotinib 0.027 | tozasertib -0.017 | [4] -0.055 | doramapimod 0.018 | ispinesib 0.092 | bafetinib -0.028 | [5] -0.002 | nilotinib 0.113 | [6] -0.012 | dasatinib -0.01 | [7] 0.029 | [8] -0.006 | [9] 0.01 | tipifarnib 0.051 | mubritinib 0.056

ANKZF1 (UniProt Q9H8Y5)
inactive: [1] 0.031 | crizotinib -0.037 | [2] -0.135 | [3] 0.174 | duvelisib -0.15 | gandotinib 0.007 | tozasertib 0.021 | [4] -0.068 | doramapimod -0.059 | ispinesib -0.349 | bafetinib 0.104 | [5] -0.047 | nilotinib -0.151 | [6] -0.29 | dasatinib -0.04 | [7] 0.018 | [8] -0.005 | [9] -0.126 | tipifarnib 0.026 | mubritinib -0.074

AP2A2 isoform 2 (UniProt O94973)
UniProt O94973, sequence (O94973 whole entry, looked up): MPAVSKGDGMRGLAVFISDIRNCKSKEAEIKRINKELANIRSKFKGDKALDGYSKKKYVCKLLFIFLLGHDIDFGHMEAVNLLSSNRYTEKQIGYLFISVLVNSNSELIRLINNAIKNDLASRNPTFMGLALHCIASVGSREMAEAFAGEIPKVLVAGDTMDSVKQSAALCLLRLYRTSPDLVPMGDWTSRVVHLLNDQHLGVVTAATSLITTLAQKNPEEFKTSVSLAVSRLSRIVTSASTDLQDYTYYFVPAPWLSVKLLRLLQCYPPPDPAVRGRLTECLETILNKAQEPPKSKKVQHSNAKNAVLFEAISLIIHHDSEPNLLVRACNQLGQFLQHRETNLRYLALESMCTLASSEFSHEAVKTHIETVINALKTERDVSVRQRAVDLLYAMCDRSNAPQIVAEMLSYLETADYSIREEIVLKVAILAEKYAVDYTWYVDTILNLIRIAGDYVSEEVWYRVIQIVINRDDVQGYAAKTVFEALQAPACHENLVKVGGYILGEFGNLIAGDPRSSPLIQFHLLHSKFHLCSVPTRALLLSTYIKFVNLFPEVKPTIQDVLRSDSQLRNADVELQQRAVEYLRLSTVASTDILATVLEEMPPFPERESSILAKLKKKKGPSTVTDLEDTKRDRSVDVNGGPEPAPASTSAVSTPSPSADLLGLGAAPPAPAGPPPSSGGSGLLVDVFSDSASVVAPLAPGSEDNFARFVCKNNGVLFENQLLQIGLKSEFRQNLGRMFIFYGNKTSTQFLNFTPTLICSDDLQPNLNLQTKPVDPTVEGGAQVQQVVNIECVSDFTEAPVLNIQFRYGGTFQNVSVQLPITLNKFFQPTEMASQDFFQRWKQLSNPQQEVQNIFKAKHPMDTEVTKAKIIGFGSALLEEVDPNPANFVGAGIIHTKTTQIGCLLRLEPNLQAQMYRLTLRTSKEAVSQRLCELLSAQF
inactive: [1] 0.022 | crizotinib -0.076 | [2] -0.033 | [3] -0.186 | duvelisib 0.009 | gandotinib -0.057 | tozasertib -0.091 | [4] -0.021 | doramapimod 0.03 | ispinesib 0.024 | bafetinib 0.02 | [5] 0.031 | nilotinib -0.027 | [6] 0.009 | dasatinib 0.062 | [7] -0.018 | [8] 0.006 | [9] -0.074 | tipifarnib -0.006 | mubritinib 0.035

ACP1 isoform 2 (UniProt P24666)
UniProt P24666, sequence (P24666 whole entry, looked up): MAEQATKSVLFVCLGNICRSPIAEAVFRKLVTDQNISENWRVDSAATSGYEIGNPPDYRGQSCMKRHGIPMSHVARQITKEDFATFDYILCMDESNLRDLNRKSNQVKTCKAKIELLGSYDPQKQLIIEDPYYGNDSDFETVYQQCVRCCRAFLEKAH
inactive: [1] 0.008 | crizotinib -0.079 | [2] 0.016 | [3] 0.15 | duvelisib 0.004 | gandotinib -0.137 | tozasertib -0.09 | [4] 0.12 | doramapimod 0.033 | ispinesib -0.041 | bafetinib 0.037 | [5] 0.036 | nilotinib 0.039 | [6] -0.063 | dasatinib -0.126 | [7] -0.049 | [8] -0.044 | [9] 0.022 | tipifarnib -0.146 | mubritinib 0.042

BUB1B isoform 3 (UniProt O60566)
UniProt O60566, sequence (O60566 whole entry, looked up): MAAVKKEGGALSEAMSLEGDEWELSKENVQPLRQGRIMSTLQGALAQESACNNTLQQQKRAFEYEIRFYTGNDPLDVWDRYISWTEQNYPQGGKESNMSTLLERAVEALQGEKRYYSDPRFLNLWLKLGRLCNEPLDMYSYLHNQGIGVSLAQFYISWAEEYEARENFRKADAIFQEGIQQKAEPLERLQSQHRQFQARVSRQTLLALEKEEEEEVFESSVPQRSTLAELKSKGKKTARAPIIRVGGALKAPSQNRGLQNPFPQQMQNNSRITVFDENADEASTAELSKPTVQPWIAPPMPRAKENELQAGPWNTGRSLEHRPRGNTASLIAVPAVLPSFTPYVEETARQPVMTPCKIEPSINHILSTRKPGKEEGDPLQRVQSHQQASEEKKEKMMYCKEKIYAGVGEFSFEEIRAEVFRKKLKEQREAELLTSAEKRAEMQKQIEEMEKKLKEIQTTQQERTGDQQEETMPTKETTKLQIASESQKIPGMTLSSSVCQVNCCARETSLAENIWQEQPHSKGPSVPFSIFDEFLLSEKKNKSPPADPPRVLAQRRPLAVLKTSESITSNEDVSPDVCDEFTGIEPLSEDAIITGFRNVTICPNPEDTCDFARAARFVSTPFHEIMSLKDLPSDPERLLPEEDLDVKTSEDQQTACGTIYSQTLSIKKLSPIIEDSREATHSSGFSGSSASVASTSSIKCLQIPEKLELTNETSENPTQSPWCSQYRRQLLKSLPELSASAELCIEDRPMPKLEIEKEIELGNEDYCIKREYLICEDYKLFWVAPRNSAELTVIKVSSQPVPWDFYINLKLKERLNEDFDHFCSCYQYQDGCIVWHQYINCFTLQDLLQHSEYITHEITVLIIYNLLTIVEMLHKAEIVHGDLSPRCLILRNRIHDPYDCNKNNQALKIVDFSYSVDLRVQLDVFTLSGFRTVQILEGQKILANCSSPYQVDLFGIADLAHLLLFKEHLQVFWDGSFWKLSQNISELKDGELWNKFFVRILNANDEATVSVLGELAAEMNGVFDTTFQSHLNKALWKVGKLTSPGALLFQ
inactive: [1] -0.015 | crizotinib -0.108 | [2] 0.013 | [3] 0.083 | duvelisib 0.011 | gandotinib -0.207 | tozasertib 0.119 | [4] 0.057 | doramapimod 0.047 | ispinesib -0.072 | bafetinib 0.03 | [5] 0.107 | nilotinib -0.089 | [6] -0.142 | dasatinib -0.13 | [7] 0.02 | [8] 0 | [9] 0.017 | tipifarnib -0.114 | mubritinib 0.012

ARL1 (UniProt P40616)
UniProt P40616, sequence (P40616 whole entry, looked up): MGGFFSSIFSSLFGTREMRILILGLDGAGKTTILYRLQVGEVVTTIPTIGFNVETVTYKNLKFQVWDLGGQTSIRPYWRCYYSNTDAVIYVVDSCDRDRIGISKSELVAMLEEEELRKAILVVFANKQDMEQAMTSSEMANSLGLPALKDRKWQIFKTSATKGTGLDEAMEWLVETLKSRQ
inactive: [1] 0.01 | crizotinib -0.073 | [2] 0.094 | [3] -0.092 | duvelisib -0.004 | gandotinib -0.111 | tozasertib 0.028 | [4] 0.031 | doramapimod 0.018 | ispinesib -0.064 | bafetinib 0.114 | [5] 0.205 | nilotinib -0.174 | [6] -0.017 | dasatinib -0.131 | [7] 0.096 | [8] 0.055 | [9] 0.019 | tipifarnib -0.123 | mubritinib -0.046
